# Shown is part of a subset that was picked to be rich in hits.
# Dicer inh = human Dicer pre-microRNA cleavage inhibition | z-score at 25 µM | cat-ELCCA pre-miR-21 Dicer processing, chemiluminescence; hits give high values | actives 6% (n = 47,000) | Q9UPY3; in the data active = z-score above about 3, passing the limit was not always enough;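 also: plate controls were vehicle for no effect and no enzyme for full effect; higher signal means more uncleaved substrate so more Dicer inhibition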
# * hit, by the source's call.
SMILES,Dicer inh
O=c1c2ccccc2cnn1-c1ccc2ccccc2c1,-1.25
Cc1ccnc(NS(=O)(=O)c2ccc(N)cc2)c1,1.85
COc1ccc(-c2ncnn2-c2ccc(Cl)cc2)cc1,2.18
O=S(=O)(Nc1ncccn1)c1ccc(C(F)(F)F)cc1Cl,3.02*
Fc1ccc(CN2C3=NCCN3c3ccccc32)cc1,7.44*
CCOC(=O)c1c(NC(=O)C2C3C=CC(CC3)C2C(=O)O)sc2c1CC(C)CC2 (centres undefined),2.8
Cc1ccc(N2C(=O)CC(=O)N(c3ccc(C)c(C)c3)C2=S)cc1C,0.05
Nc1ccc(Oc2ccccc2)cc1,5.04*
Cc1ccccc1-n1ccc(=O)[nH]c1=O,1.03
COc1ccc(CN2CCN(Cc3ccc4c(c3)OCO4)CC2)cc1OCc1ccccc1,-0.02
COc1cccc(C2C3=C(CC(C)(C)CC3=O)Nc3ncnn32)c1 (centres undefined),0.19
COc1ccc(OC)c(C2/C(=C(/O)c3ccc(C)cc3)C(=O)C(=O)N2c2cccnc2)c1 (centres undefined),-0.62
CCOC(=O)C1=C(C)OC(N)=C(C#N)C1c1ccc2c(c1)CCO2 (centres undefined),-1.47
CCOC(=O)c1ccc2c(c1)C1C=CCC1C(c1ccccc1)N2 (centres undefined),-0.56
CNS(=O)(=O)c1ccc(C)c(I)c1,-0.17
COc1cccc(NC(=O)C(=O)c2cc(Br)ccc2NC(C)=O)c1,0.52
COc1ccc(OC)c(NC(=O)CSc2nc3ccccc3nc2N2CCCC2)c1,1.38
Cc1ccc(N2C(=O)CSC23C(=O)Nc2ccccc23)cc1 (centres undefined),3.82*
Cc1cc(C)c(Nc2nc3cc(Br)cc(C)c3s2)c(C)c1,3.77*
CCOc1cc(C2c3c(oc4ccc(C)cc4c3=O)C(=O)N2Cc2ccc(OC)cc2)ccc1O (centres undefined),3.15*
CCCCC(CC)CNC(=O)C1C2C=CC(O2)C1C(=O)O (centres undefined),-0.18
CC(N)=O,4.06*
CCOc1ccc(OCC)c(S(=O)(=O)n2ccnc2)c1,-0.13
O=[N+]([O-])c1ccsc1Oc1ccc(Cl)cc1Cl,4.2*
O=[N+]([O-])c1cccnc1Oc1ccc(OCc2ccccc2)cc1,-1.59
SMILES,Dicer inh
O=C(c1cccnc1)N(c1ccc2oc(=O)sc2c1)S(=O)(=O)c1cccc2cccnc12,4.1*
COC(=O)c1c(C)nc2n(CCN3CCCCC3)c3ccccc3n12,1.07
CCOC(=O)C(=C/C=C(/c1ccccc1)N(C)C)C(=O)OCC,0.6
O=C1c2ccccc2C(=O)N1CNc1cccc(Cl)c1,-0.02
O=S(=O)(c1ccc(Cl)cc1)n1ccc(C(F)(F)F)n1,-0.4
CCc1ccc(CC)c(S(=O)(=O)Nc2ccc3oc(=O)sc3c2)c1,7.82*
O=S(=O)(c1ccc2c(c1)OCCO2)N1CCN(Cc2ccc3c(c2)OCO3)CC1,-0.58
Nc1ccc(S(=O)(=O)c2ccc(N)cc2)cc1,1.48
O=S(=O)(c1ccc2ccccc2c1)N1CCN(C2CCN(Cc3ccccc3)CC2)CC1,3.18*
CCCCn1c(C)nc2c(=O)oc3ccccc3c21,-0.43
CCOC(=O)c1cnn(-c2ccccc2)c1NC(=O)CN1CCOCC1,0.11
Cc1cc2cc(N(C(=O)c3ccncc3)S(=O)(=O)c3cc(C)c(C)cc3C)ccc2o1,-0.81
COc1ccc2c(c1)C(C)CC(C)(C)N2C(=O)CSc1ncccn1 (centres undefined),4.23*
CCNC(=O)C(NC(=O)OC(C)(C)C)C(C)OCc1ccccc1 (centres undefined),4.72*
Cc1cc(C)c(C#N)c(OC(=O)c2c(F)cccc2F)n1,71.2*
C=C(C)c1cccc(C(C)(C)NC(=O)NCc2ccc(Cl)cc2)c1,0.35
O=C(CC(C(=O)O)C1CCCO1)NC1CCCCC1 (centres undefined),-0.13
CCn1ncc(CNC(=O)c2cnn3c(C(F)F)cc(-c4ccc(C)cc4)nc23)c1C,0.29
O=C(NC(=O)c1c(Cl)cccc1Cl)Oc1cc(C(F)(F)F)cc(C(F)(F)F)c1,-0.98
CCCCSc1sc(C(=O)O)c(-c2ccc(Cl)cc2)c1C#N,-0.42
CSc1ccc(CN2CCN(S(=O)(=O)c3ccccc3)CC2)cc1,2.36
C=C(C)Cc1c(C)[nH]n(S(=O)(=O)c2ccccc2)c1=O,1.33
CCOC(=O)c1c(C)c(C#N)c(NC(=O)c2ccc(Cl)cc2Cl)n1-c1ccc(C)cc1,-0.27
COc1ccc(Cn2c(=O)oc3ccccc32)cc1OC,-0.24
O=C(Nc1c(C(=O)c2ccc(Cl)cc2)oc2ccccc12)c1ccco1,0.25
SMILES,Dicer inh
Cc1cccc(CN2CCN(Cc3c[nH]c4ccccc34)CC2)c1,1.72
Cc1nn(-c2ccccc2)c2c1C1(C)CC(C)(O2)c2c(C)nn(-c3ccccc3)c2O1,-8.8
Cc1cc(C)nc(SCc2ccccc2)n1,-0.98
CC(=O)N1[C@@H](C(=O)O)C(C)(C)S[C@H]1c1ccccc1,1.45
CC(=O)C1C(=O)c2c(Cl)c(Cl)c(Cl)c(Cl)c2C1=O,5.12*
COc1cccc(C2CC(=O)C3=C(C2)NC(C)=C(C(=O)OCCOC(C)C)C3c2ccc(C)s2)c1 (centres undefined),-0.29
COc1ccc(S(=O)(=O)Nc2nc(C)cc(C)n2)cc1,9.65
Nc1ccc2nc(-c3ccc(O)cc3)sc2c1,3.54*
COc1cc(Cl)c(NC(=O)c2cccc(C(F)(F)F)c2)c(OC)c1,-1.98
Cc1c(CNC(=O)c2cc3n(n2)C(C(F)(F)F)CC(c2ccc4c(c2)OCO4)N3)cnn1C (centres undefined),-1.87
CCOC(=O)NC(Nc1ccccc1F)(C(=O)OCC)C(F)(F)F (centres undefined),-0.32
CC1(C)CC(=O)C2=C(C1)N1C(=C(C#N)C2c2ccc3c(c2)OCO3)N=C(N)c2ccccc21 (centres undefined),0.12
Cc1ccc(CSC2=NCC(C)N2)cc1 (centres undefined),3.24*
CC(C)S(=O)(=O)c1csc(NC(=O)Nc2c(Cl)cc(Cl)cc2Cl)c1Cl,0.24
O=c1cc(C(F)(F)F)[nH]n1-c1ccccc1,-2.63
CCCCCN1C(C(=O)c2ccccc2)=C(NC(=O)C(C)(C)C)c2ccccc2S1(=O)=O,-0.85
CC(C)c1nc2sc3c(ncn4ncnc34)c2c2c1CCCC2,-0.49
O=[N+]([O-])c1ccc(NCc2cccs2)nc1,-0.71
CCOC(=O)c1sc2nc(C)cc(C)c2c1N(C(C)=O)C(C)=O,3.36*
O=C(O)c1ccc2nc(-c3ccccc3)sc2c1,3.75*
CCOCCn1c(=O)c2c(nc3n2CCCCN3c2ccc(OCC)cc2)n(C)c1=O,0.36
O=S(=O)(Nc1ccccc1C(F)(F)F)c1cccs1,0.1
CC(C)(C)OC(=O)NC1CCNCC1,-0.38
S=C(N/N=C/c1ccccc1Cl)NC1CC2C=CC1C2 (centres undefined),-0.39
CCOc1cccc(=O)c2c(C)[nH]c(C)c12,1.84
SMILES,Dicer inh
O=C1COc2ccc(C3=Nc4ccccc4SC(c4ccccc4)C3)cc2N1 (centres undefined),-3.69
O=c1cc(-c2ccc(Cl)cc2)[nH]n1-c1nc2ccccc2[nH]1,-0.31
Cc1ccc(C(=O)COC(=O)c2cccc(N3C(=O)c4c(C)nc5ccccc5c4C3=O)c2)cc1,0.43
CS(=O)(=O)/C(C#N)=N/Nc1ccc(OC(F)(F)F)cc1,-1.12
C=CCn1c(SCC(=O)Nc2ccccc2F)nc2sc3c(c2c1=O)CCC3,0.71
Cc1[nH]nc2c1C(c1ccccc1)C(C#N)=C(N)O2 (centres undefined),-1.19
O=C1CC(c2ccc(Cl)cc2)CC2=C1C(c1ccc3c(c1)OCO3)Nc1ccccc1N2 (centres undefined),-2.82
C/C=C(\C)c1nnc(NCC(C)(C)C)s1,0.2
Cc1cc(C)nc(SCC2=NN(c3nc(C)cc(C)n3)C(=O)C2)n1,4.05*
COc1cccc(Cn2c(-c3cncs3)nc3ccccc32)c1,-1.37
CS(=O)(=O)N(Cc1ccc(Cl)cc1)c1ncc(C(F)(F)F)cc1Cl,-0.74
CCOc1cccc2c1N(C(C)=O)C(C)(C)C(=S)C2=C1SC(C(=O)OC)=C(C(=O)OC)S1,0.96
CCOC(=O)c1c(NC(=O)COc2ccccc2)sc2c1CC(C)(C)OC2,1.01
CCNc1nc(SCc2ccc(Cl)cc2)nc2sc3c(c12)CCN(C)C3,-2.05
O=C(O)c1cc2n(n1)C(C(F)(F)F)CC(c1ccc(Cl)cc1)N2 (centres undefined),1.73
CCCc1n(CC(O)COc2cccc(OC)c2)c2ccccc2[n+]1C (centres undefined),-0.34

# From PubChem BioAssay
